Measurements from ChEMBL document CHEMBL1157539, “Thousands of chemical starting points for antimalarial lead identification” (Nature, 2010).

Columns and labels:
Format in all cases: functional
[1] = tested on: Plasmodium falciparum; experiment: GSK_TCMDC: Inhibition of Plasmodium falciparum 3D7 in whole red blood cells, using parasite LDH activity as an index of growth. Test compounds present at 2uM
[2] = tested on: Plasmodium falciparum; experiment: GSK_TCMDC: Inhibition of Plasmodium falciparum Dd2 in whole red blood cells, using parasite LDH activity as an index of growth. Test compounds present at 2uM
[3] = tested on: HepG2; experiment: GSK_TCMDC: Percent inhibition of human HepG2 cell line. Test compounds present at 10uM.

## CC(C)c1ccc(-c2nc3cc(Cl)cnc3[nH]2)cc1
[1]
  Inhibition: 87%
[2]
  Inhibition: 77%
[3]
  Inhibition: 3%

## Cc1cnc(Nc2cccc(CCN3CCOCC3)c2)nc1NC(C)C.Cl
[1]
  Inhibition: 97%
[2]
  Inhibition: 76%
[3]
  Inhibition: 53%

## Cc1cccc2nc(-c3ccc(-c4cccc(CNCCNC(=O)c5ccnn5C)c4)cc3)[nH]c12.O=C(O)C(F)(F)F
[1]
  Inhibition: 100%
[2]
  Inhibition: 92%
[3]
  Inhibition: 17%

## Cc1cc(N(C)CCCN2CCCCC2)nc(Nc2ccc(Cl)cc2)n1.Cl
[1]
  Inhibition: 100%
[2]
  Inhibition: 82%
[3]
  Inhibition: 7%

## Oc1ccc(-c2cncc(NCc3ccc(F)c(F)c3)c2)cc1
[1]
  Inhibition: 95%
[2]
  Inhibition: 80%
[3]
  Inhibition: 0%

## O=C(NC1CCCc2ccccc21)[C@@H]1CCCN1C(=O)c1ccc(O)c(-c2ccc(Cl)c(Cl)c2)c1 (stereo partly drawn)
[1]
  Inhibition: 99%
[2]
  Inhibition: 99%
[3]
  Inhibition: 0%

## CCCCNc1ccc(C(=O)NC2CCN(C[C@H](O)c3ccnc4ccc(OC)cc34)CC2)cc1
[1]
  Inhibition: 90%
[2]
  Inhibition: 64%
[3]
  Inhibition: 12%

## CCOc1cc(C(=O)NC2CCN(Cc3ccccc3)CC2)ccc1-c1nc2cc(Cl)c(Cl)cc2[nH]1
[1]
  Inhibition: 100%
[2]
  Inhibition: 99%
[3]
  Inhibition: 24%

## CC(C)c1cccc(OCC2CCN(c3ncc(C(=O)NC4CC4)cc3Cl)CC2)c1
[1]
  Inhibition: 94%
[2]
  Inhibition: 95%
[3]
  Inhibition: 9%

## O=C(c1cccc(-c2noc(C(F)(F)F)n2)c1)N1CCN(C(=O)c2ccc3cc[nH]c3c2)CC1
[1]
  Inhibition: 94%
[2]
  Inhibition: 85%
[3]
  Inhibition: 15%

## CC(=O)CCc1ccc(OCCN(Cc2ccccc2C(F)(F)F)c2ccc(C#N)c(C(F)(F)F)c2)cc1
[1]
  Inhibition: 100%
[2]
  Inhibition: 87%
[3]
  Inhibition: 14%
